This note sets out measurements from PubChem BioAssay (NCI).

Compounds without any hit were thinned out: in the full panel of roughly 83,000, 20% have a hit.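 The endpoint reported here, percent growth, reads 100 for growth as untreated, 0 for no net growth and -100 for all cells dead.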 A number with no mark means an inactive call. Calls of active or inactive are those of the source. Rule for the calls: active = growth percent below 10; inactive = the rest.

This assay concerns SK-MEL-5 melanoma. Nature of the assay: NCI-60 one-dose screen, 48 h (100 = growth as untreated, 0 = no growth, -100 = all killed). The conditions noted are these: 10 µM unless noted.
With `CC/C(=C(/c1ccc(Cl)cc1)c1ccc(OCCN2CCCC2)cc1)c1ccc(OC)cc1`, the growth is 66%.

As to `c1cc2[nH]ncc2cc1-c1nc2ccc3[nH]ncc3c2c2c1CCCC2`, the growth is -56.1% (active).

In the case of `O=C(/C=C/c1ccc(Cl)cc1)c1cccc(Nc2nc(Nc3ccccc3)nc(Nc3ccccc3)n2)c1`, the growth is 85.6%.

On to `N#Cc1nc(-c2ccccc2)oc1S(=O)(=O)N1CCOCC1`, for which the growth is 91.6%.

In the case of `O=C1Nc2ccccc2/C1=C\c1nc(-c2ccccc2)n2ccccc12`, the growth was 89.7%.

As for `O=C(COc1ccc(-c2nc3ccccc3[nH]2)cc1)N=Nc1c(O)[nH]c2ccc(Cl)cc12`, the growth is 94.9%.

Consider `COc1ccc(NC(=O)c2sc3nc(C)c(C(=O)/C=C/c4cccc(OC)c4)cc3c2N)cc1`, for which the growth is 71.3%.

With `COc1cnc2c(c1)C(=O)c1c-2n(CCCNCCO)c(=O)c2ccncc12`, the growth is -78.4% (active).

`O=C(Nc1nc2ccc(F)cc2s1)c1cccnc1Nc1ccc(Cl)cc1`: the growth is 5.56% (active).

Regarding `N#CC1C=CN(CC(N)=O)c2ccc3cccnc3c21` (stereo not given), the growth is 96.5%.

As to `COc1ccc(-c2nc3c(c(-c4ccccc4)nn3-c3ccccc3)c(-c3ccc(N4CCN(C)CC4)cc3)c2C#N)cc1`, the growth was 97.8%.

As to `Cn1c(=O)c2[nH]c(N/N=C/c3ccccc3Br)nc2n(C)c1=O`, the growth was 103%.

In the case of `O=C(Nc1ccc(NC(=O)c2cc(=O)[nH]c3ccccc23)cc1)Nc1cccc(C(F)(F)F)c1`, the growth was 69.9%.

On to `O=C1C(Cl)=C(Oc2ccccc2)C(=O)c2ccccc21`, for which the growth was 74.8%.

Take `CC(C)OC(=O)c1ccc2[nH]c(O)c(C(=Nc3ccc(N(C)C(=O)CN4CCN(C)CC4)cc3)c3ccccc3)c2c1`: the growth was -95.4% (active).

For the molecule `O=C1C(Cl)=C(Nc2ccc(O)cc2)C(=O)N1Cc1ccc(Cl)cc1`, the growth is 50.7%.

`COc1cc(OC)c2sc(-c3ccc(-n4cncc4-c4ccc(OC)c(OC)c4)cc3)nc2c1`: the growth is 22.5%.

With `CCN(CC)C(=S)SC(SC(=S)N(CC)CC)C(=O)c1nnn(-c2ccc([N+](=O)[O-])cc2)c1C`, the growth was 76.7%.

As to `COc1cccc(CNc2ncnc3c2ncn3C2OC(CO)C(O)C2O)c1O` (stereo not given), the growth was 14.4%.

Consider `CC(C)c1ccc(COCc2cc(CN3CCCC3)c(O)c3ncccc23)cc1`, for which the growth is 4.48% (active).

`O=C(NCc1ccccc1)Nc1ccccc1CNc1nc(Nc2ccc(OCCN3CCCC3)cc2)ncc1Cl`: the growth is 95.2%.

Take `Cc1ccc(-n2c(=S)[nH]c3sc4c(c3c2=O)CCC(=O)C4)cc1`: the growth was 26.7%.

Consider `Oc1c(Cl)cc(Cl)cc1/C=N/Nc1nnc(N/N=C/c2cc(Cl)cc(Cl)c2O)c2ccccc12`, for which the growth is -46.8% (active).

As to `CCCCCCC1(C)NCCO1` (stereo not given), the growth was 112%.

Turning to `Clc1ccc2c(c1)N(c1ncnc3ccc(-c4cnc5[nH]ncc5c4)cc13)CC2`, the growth is 46.5%.

As to `COC(=O)c1cc(-c2ccc(S(C)(=O)=O)cc2)[nH]c1N/N=C/c1c(Cl)cccc1Cl`, the growth was 25.7%.

`C=CCn1c(SCC(=O)Nc2ccc(C(=O)/C=C/c3ccc(Cl)cc3)cc2)nnc1-c1cc(-c2ccc(S(N)(=O)=O)cc2)nc2ccccc12`: the growth is 76.8%.

As for `Cc1cc2c(O)c(-c3cc(Cl)ccc3Cl)c3sc(=O)oc3c2cc1C`, the growth was 42.5%.

With `CC(=O)N(N=Nc1ccccc1)c1cccc2ccccc12`, the growth is 84.3%.

Turning to `Cc1ccc(-c2nc3nc(-c4ccc(F)cc4)nc(N4CCNCC4)c3o2)cc1`, the growth is 96.9%.

For `O=c1oc2ccc([N+](=O)[O-])cc2cc1Br`, the growth was 102%.

In the case of `COc1ccc2nc(NC(=O)CSc3nnc4n3S(=O)(=O)c3ccccc3N4C)sc2c1`, the growth is 95.1%.

Consider `Cc1ccc(-c2nn(-c3ccccc3)cc2C=C2C(=O)ON=C2C(C)C)cc1`, for which the growth is 87.1%.

For `Cc1cccc(N2CCN(CC(O)COc3ccc(Cl)cc3)CC2)c1` (stereo not given), the growth is 97.4%.

Consider `Cc1nc2c(=O)[nH]c(SCC(=O)Nc3cccc(F)c3)nc2[nH]c1=O`, for which the growth is 102%.

As for `CN(C)c1ccc(/C=C/C(=O)c2ccc(-n3cc(CN4CCN(c5cc6c(cc5F)c(=O)c(C(=O)O)cn6C5CC5)CC4)nn3)cc2)cc1`, the growth was 79%.

As to `COc1cc2c(c(OC)c1OC)-c1ccc(OC)c(=O)cc1[C@@H](NC(=O)CCl)CC2`, the growth was -73.7% (active).

For the molecule `O=C(Nc1cccnc1Nc1ccc(F)cc1)c1cn(Cc2cccc(Oc3ccccc3)c2)nn1`, the growth is 39.3%.

Regarding `COc1ccc(-c2ccc3cnc4sc(-c5ccc(OC)cc5)nc4c3n2)cc1`, the growth was 85.2%.

Regarding `CN1CCN(c2ccc(NC(=O)c3cncnc3Nc3ccc(OCc4ccccn4)c(Cl)c3)cc2)CC1`, the growth is 47.2%.
